PubChem BioAssay (EPA / NIEHS)
Activity calls are given as the source filed them. How the source made its calls: active means hit-call score of the fitted dose curve at least 0.9, where 1 is the maximum; inactive means score below 0.9.

Legend:
Details in all cases: mRNA level, 48 h; actives raise or lower the signal
CYP2C9 (gene 1559) = experiment: LTEA_HepaRG_CYP2C9: Life Technologies and Expression Analysis (LTEA) Assay for CYP2C9 using HepaRG (AID 2283484)
Outline: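 Eight-point concentration-response (highest 100 uM, half-log dilutions) in HepaRG cells for 48 h; CYP2C9 expression by qRT-PCR normalized to ACTB, GAPDH, POLR2A. Bidirectional fit, DMSO baseline.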

CYP2E1 (gene 1571) = experiment: LTEA_HepaRG_CYP2E1: Life Technologies and Expression Analysis (LTEA) Assay for CYP2E1 using HepaRG (AID 2283485)
Outline: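 Readout is qRT-PCR of CYP2E1 mRNA, normalized to three housekeeping genes and fitted bidirectionally against 0.5% DMSO. HepaRG cells were dosed 48 h at eight concentrations, highest 100 uM with half-log dilutions.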

CYP4A11 (gene 1579) = experiment: LTEA_HepaRG_CYP4A11: Life Technologies and Expression Analysis (LTEA) Assay for CYP4A11 using HepaRG (AID 2283486)
Outline: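 Readout is CYP4A11 transcript level by qRT-PCR, normalized to three housekeeping genes and fitted bidirectionally against 0.5% DMSO. Human HepaRG cells were treated 48 h, in duplicate, with an 8-point half-log series topping at 100 uM.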

[1] = read-out: Cytochrome P450 3A4 (Homo sapiens) (UniProt P08684); experiment: LTEA_HepaRG_CYP3A4: Life Technologies and Expression Analysis (LTEA) Assay for CYP3A4 using HepaRG (AID 2283487)
Outline: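 Differentiated HepaRG cells, plated 48 h, then dosed 48 h in serum-free induction medium with 0.5% DMSO, 8 half-log concentrations up to 100 uM, duplicate. CYP3A4 mRNA by qRT-PCR, normalized to ACTB/GAPDH/POLR2A; bidirectional fit versus DMSO.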

[2] = read-out: DNA damage-inducible transcript 3 (DDIT3), DDIT3 (gene 1649); experiment: LTEA_HepaRG_DDIT3: Life Technologies and Expression Analysis (LTEA) Assay for DNA damage-inducible transcript 3 (DDIT3) using HepaRG (AID 2283488)
Outline: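 Cells are human HepaRG liver cells treated for 48 h with eight half-log concentrations up to 100 uM in 0.5% DMSO. Transcript levels come from qRT-PCR normalized to three housekeeping genes, with activity fitted in both directions relative to vehicle.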

[3] = read-out: Pro-epidermal growth factor (Homo sapiens) (UniProt P01133); experiment: LTEA_HepaRG_EGF: Life Technologies and Expression Analysis (LTEA) Assay for Epidermal growth factor (EGF) using HepaRG (AID 2283489)
Outline: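 EGF transcript measured by Fluidigm TaqMan qRT-PCR with three housekeeping genes for normalization, 48 h after dosing HepaRG cultures in duplicate (top 100 uM, half-log steps, 0.5% DMSO vehicle). Gain or loss relative to DMSO fitted.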

[4] = read-out: Early growth response protein 1 (EGR1) transcription factor, EGR1 (gene 1958); experiment: LTEA_HepaRG_EGR1: Life Technologies and Expression Analysis (LTEA) Assay for Early growth response protein 1 (EGR1) transcription factor using HepaRG (AID 2283490)
Outline: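 EGR1 expression change in human HepaRG after 48 h chemical exposure, assessed by housekeeping-normalized qRT-PCR; concentration-response up to 100 uM, fitted in both directions against DMSO controls.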

[5] = read-out: Ezrin (EZR), EZR (gene 7430); experiment: LTEA_HepaRG_EZR: Life Technologies and Expression Analysis (LTEA) Assay for Ezrin (EZR) using HepaRG (AID 2283491)
Outline: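 EZR transcript levels came from Fluidigm qRT-PCR and were normalized to three housekeeping genes after 48 h chemical exposure of HepaRG cells. Dosing used an 8-point half-log series with a 100 uM top concentration in 0.5% DMSO, tested in duplicate; both directions were fitted versus vehicle.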

[6] = read-out: Cytochrome P450 3A7 (Homo sapiens) (UniProt P24462); experiment: LTEA_HepaRG_CYP3A7: Life Technologies and Expression Analysis (LTEA) Assay for CYP3A7 using HepaRG (AID 2283492)
Outline: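 CYP3A7 transcript measured by qRT-PCR (ACTB, GAPDH, POLR2A normalization) after 48 h chemical exposure of HepaRG cells in duplicate. Eight half-log concentrations, maximum 100 uM, 0.5% DMSO vehicle; bidirectional curve fitting against DMSO baseline.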

CYP3A5 (gene 1577) = experiment: LTEA_HepaRG_CYP3A5: Life Technologies and Expression Analysis (LTEA) Assay for CYP3A5 using HepaRG (AID 2283493)
Outline: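 Human HepaRG hepatic cells receive 48 h chemical treatment at eight concentrations (half-log steps from 100 uM) in 0.5% DMSO. Expression of CYP3A5 is quantified by Fluidigm qRT-PCR and normalized to three reference genes.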

[7] = read-out: Fatty Acid-Binding Protein 1 (FABP1), FABP1 (gene 2168); experiment: LTEA_HepaRG_FABP1: Life Technologies and Expression Analysis (LTEA) Assay for Fatty Acid-Binding Protein 1 (FABP1) using HepaRG (AID 2283494)
Outline: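 Values reflect bidirectional concentration-response fitting of FABP1 mRNA change against 0.5% DMSO controls. Human HepaRG cultures received eight half-log doses (top 100 uM) for 48 h; expression quantified by TaqMan qRT-PCR with housekeeping-gene normalization.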

[8] = read-out: Cytochrome P450 4A22 (Homo sapiens) (UniProt Q5TCH4); experiment: LTEA_HepaRG_CYP4A22: Life Technologies and Expression Analysis (LTEA) Assay for Cytochrome P450 4A22 (CYP4A22) using HepaRG (AID 2283495)
Outline: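 Gene expression measured by qRT-PCR against three housekeeping genes (ACTB, GAPDH, POLR2A), with gain or loss fitted relative to 0.5% DMSO vehicle. HepaRG cultures received 48 h chemical treatment, top concentration 100 uM, half-log steps, duplicate wells.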

[9] = read-out: Glutathione S-Transferase (GSTA2), GSTA2 (gene 2939); experiment: LTEA_HepaRG_GSTA2: Life Technologies and Expression Analysis (LTEA) Assay for Glutathione S-Transferase (GSTA2) using HepaRG (AID 2283497)
Outline: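 Oxidative-stress marker GSTA2 is quantified by TaqMan qRT-PCR in HepaRG cultures treated 48 h across an eight-point range to 100 uM. Expression is normalized to endogenous controls and compared with 0.5% DMSO vehicle.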

[10] = read-out: Glutamate-cysteine ligase catalytic (GCLC), GCLC (gene 2729); experiment: LTEA_HepaRG_GCLC: Life Technologies and Expression Analysis (LTEA) Assay for Glutamate-cysteine ligase catalytic (GCLC) using HepaRG (AID 2283498)
Outline: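 Oxidative-stress marker GCLC is measured as mRNA change in human HepaRG liver cells after 48 h chemical treatment in 0.5% DMSO, eight concentrations from 100 uM. Activity is fitted bidirectionally against vehicle.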

[11] = read-out: growth arrest and DNA damage 45 (GADD45G), GADD45G (gene 10912); experiment: LTEA_HepaRG_GADD45G: Life Technologies and Expression Analysis (LTEA) Assay for growth arrest and DNA damage 45 (GADD45G) using HepaRG (AID 2283499)
Outline: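 GADD45G transcript level by qRT-PCR (housekeeping-normalized: ACTB, GAPDH, POLR2A) after 48 h chemical treatment of a single HepaRG lot in serum-free induction medium; eight-point half-log series up to 100 uM in 0.5% DMSO, duplicates, up- or down-regulation scored.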

[12] = read-out: Glutamate-cysteine ligase regulatory (GCLM), GCLM (gene 2730); experiment: LTEA_HepaRG_GCLM: Life Technologies and Expression Analysis (LTEA) Assay for Glutamate-cysteine ligase regulatory (GCLM) using HepaRG (AID 2283500)
Outline: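 Endpoint is GCLM transcript level by qRT-PCR, normalized to three housekeeping genes, after 48 h chemical exposure of human HepaRG cells (0.5% DMSO vehicle, top 100 uM, half-log dilutions). Fitting was bidirectional relative to DMSO.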

[13] = read-out: Glutathione S-transferase M3 (GSTM3), GSTM3 (gene 2947); experiment: LTEA_HepaRG_GSTM3: Life Technologies and Expression Analysis (LTEA) Assay for Glutathione S-transferase M3 (GSTM3) using HepaRG (AID 2283501)
Outline: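 GSTM3 transcript levels came from Fluidigm TaqMan qRT-PCR normalized to three housekeeping genes, fitted in both directions against DMSO. HepaRG cultures received chemicals for 48 h in serum-free induction medium (0.5% DMSO), 8 half-log concentrations up to 100 uM, duplicate.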

[14] = read-out: Heat shock 70 kDa protein 1 (HSPA1A), gene 3303; experiment: LTEA_HepaRG_HSPA1A: Life Technologies and Expression Analysis (LTEA) Assay for Heat shock 70 kDa protein 1 (HSPA1A) using HepaRG (AID 2283502)
Outline: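 Cells were plated and cultured for 48 h, then switched to serum-free induction medium. Chemicals were added at eight half-log concentrations up to 100 uM for 48 h. RNA was then isolated and HSPA1A measured by qRT-PCR with bidirectional curve fitting against DMSO.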

[15] = read-out: Hypoxia-inducible factor 1-alpha (Homo sapiens) (UniProt Q16665); experiment: LTEA_HepaRG_HIF1A: Life Technologies and Expression Analysis (LTEA) Assay for Hypoxia-inducible factor 1 (HIF1A) Trancription factor using HepaRG (AID 2283503)
Outline: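 HIF1A transcript level read by qRT-PCR (ACTB, GAPDH, POLR2A normalization) after 48 h chemical exposure of HepaRG cultures. Eight half-log concentrations, top 100 uM, 0.5% DMSO vehicle, duplicates; bidirectional curve fit against DMSO baseline.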

[16] = read-out: Cytochrome P450 7A1 (Homo sapiens) (UniProt P22680); experiment: LTEA_HepaRG_CYP7A1: Life Technologies and Expression Analysis (LTEA) Assay for Cytochrome P450 7A1 (CYP7A1) using HepaRG (AID 2283496)
Outline: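 HepaRG, 48 h exposure, 8-pt half-log series from 100 uM, 0.5% DMSO vehicle, duplicates. Readout: TaqMan qRT-PCR mRNA vs three housekeeping genes; bidirectional curve fit against DMSO baseline.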

Sequence of Cytochrome P450 3A4 (Homo sapiens) (P08684 whole entry, looked up): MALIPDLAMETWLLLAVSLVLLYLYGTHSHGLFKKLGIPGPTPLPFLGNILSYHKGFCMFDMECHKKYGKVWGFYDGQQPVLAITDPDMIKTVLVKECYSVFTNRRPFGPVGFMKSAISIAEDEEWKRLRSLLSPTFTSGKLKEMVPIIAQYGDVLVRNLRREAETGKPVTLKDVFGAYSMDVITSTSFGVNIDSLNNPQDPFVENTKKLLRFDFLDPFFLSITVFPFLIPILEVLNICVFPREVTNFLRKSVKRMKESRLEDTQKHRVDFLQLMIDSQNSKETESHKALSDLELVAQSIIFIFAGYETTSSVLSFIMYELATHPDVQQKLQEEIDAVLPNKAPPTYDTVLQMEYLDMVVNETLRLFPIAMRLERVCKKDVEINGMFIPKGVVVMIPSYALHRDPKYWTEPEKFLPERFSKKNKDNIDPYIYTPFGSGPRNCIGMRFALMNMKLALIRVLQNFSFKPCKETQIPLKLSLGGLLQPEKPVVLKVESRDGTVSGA
Sequence of Hypoxia-inducible factor 1-alpha (Homo sapiens) (Q16665 whole entry, looked up): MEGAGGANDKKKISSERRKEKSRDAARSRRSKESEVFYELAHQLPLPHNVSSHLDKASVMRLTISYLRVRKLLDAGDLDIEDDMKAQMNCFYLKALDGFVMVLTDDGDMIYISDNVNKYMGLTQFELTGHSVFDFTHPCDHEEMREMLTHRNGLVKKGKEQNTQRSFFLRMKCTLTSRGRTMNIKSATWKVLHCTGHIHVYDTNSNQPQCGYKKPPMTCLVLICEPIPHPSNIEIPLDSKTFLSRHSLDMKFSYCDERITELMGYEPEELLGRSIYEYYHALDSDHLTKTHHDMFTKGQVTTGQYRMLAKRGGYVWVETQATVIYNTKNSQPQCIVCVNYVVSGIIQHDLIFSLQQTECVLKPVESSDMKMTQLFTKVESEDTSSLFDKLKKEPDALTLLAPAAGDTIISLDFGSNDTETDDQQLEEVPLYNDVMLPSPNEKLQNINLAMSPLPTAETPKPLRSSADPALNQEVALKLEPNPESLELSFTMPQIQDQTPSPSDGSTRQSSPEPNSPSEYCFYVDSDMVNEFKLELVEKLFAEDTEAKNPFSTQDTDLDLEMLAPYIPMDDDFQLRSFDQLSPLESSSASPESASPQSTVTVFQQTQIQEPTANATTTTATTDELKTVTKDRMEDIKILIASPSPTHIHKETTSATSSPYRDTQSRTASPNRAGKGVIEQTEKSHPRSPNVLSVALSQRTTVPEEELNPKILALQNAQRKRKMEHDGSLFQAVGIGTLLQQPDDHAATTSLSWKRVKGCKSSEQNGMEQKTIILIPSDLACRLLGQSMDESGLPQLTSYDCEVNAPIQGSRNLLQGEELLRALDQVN
Sequence of Cytochrome P450 3A7 (Homo sapiens) (P24462 whole entry, looked up): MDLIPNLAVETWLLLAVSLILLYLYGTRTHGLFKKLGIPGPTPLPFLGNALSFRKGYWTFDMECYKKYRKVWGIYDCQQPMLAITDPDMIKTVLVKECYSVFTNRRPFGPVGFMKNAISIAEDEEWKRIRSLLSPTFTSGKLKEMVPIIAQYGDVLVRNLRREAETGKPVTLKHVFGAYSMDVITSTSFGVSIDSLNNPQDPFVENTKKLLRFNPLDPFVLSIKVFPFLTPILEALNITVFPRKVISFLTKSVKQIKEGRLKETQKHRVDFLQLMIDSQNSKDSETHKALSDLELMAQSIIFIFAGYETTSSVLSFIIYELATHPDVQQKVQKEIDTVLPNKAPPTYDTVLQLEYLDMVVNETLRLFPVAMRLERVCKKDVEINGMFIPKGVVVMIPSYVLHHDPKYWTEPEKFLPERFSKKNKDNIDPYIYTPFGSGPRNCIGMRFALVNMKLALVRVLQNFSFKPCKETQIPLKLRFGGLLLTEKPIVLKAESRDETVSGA

Structure (SMILES): O=C(O)c1[nH]n(-c2ccc(S(=O)(=O)O)cc2)c(=O)c1N=Nc1ccc(S(=O)(=O)O)cc1
- outcome (CYP2C9 (gene 1559)): inactive
- outcome (CYP2E1 (gene 1571)): inactive
- outcome (CYP4A11 (gene 1579)): inactive
- outcome [1]: inactive
- outcome [2]: inactive
- outcome [3]: inactive
- outcome [4]: inactive
- outcome [5]: inactive
- outcome [6]: inactive
- outcome (CYP3A5 (gene 1577)): inactive
- outcome [7]: inactive
- outcome [8]: inactive
- outcome [9]: inactive
- outcome [10]: inactive
- outcome [11]: inactive
- outcome [12]: inactive
- outcome [13]: inactive
- outcome [14]: inactive
- outcome [15]: inactive

Structure (SMILES): CC(COCC(C)OC(=O)c1ccccc1)OC(=O)c1ccccc1 (stereo unspecified)
- outcome (CYP2C9 (gene 1559)): inactive
- outcome (CYP2E1 (gene 1571)): inactive
- outcome (CYP4A11 (gene 1579)): inactive
- outcome [1]: inactive
- outcome [3]: inactive
- outcome [4]: inactive
- outcome [5]: inactive
- outcome [6]: inactive
- outcome (CYP3A5 (gene 1577)): inactive
- outcome [7]: inactive
- outcome [8]: inactive
- outcome [16]: inactive
- outcome [9]: inactive
- outcome [10]: inactive
- outcome [11]: inactive
- outcome [12]: inactive
- outcome [13]: inactive
- outcome [14]: inactive
- outcome [15]: inactive

Structure (SMILES): O=C(N[C@@H](c1ccccc1)[C@@H]1CCCCN1)c1cccc(C(F)(F)F)c1Cl
- AC50 (CYP2C9 (gene 1559)): 36.1 µM (active)
- AC50 (CYP2E1 (gene 1571)): 13.1 µM (active)
- AC50 (CYP4A11 (gene 1579)): 24.2 µM (active)
- AC50 [1]: 86.9 µM (active)
- AC50 [2]: 50 µM (active)
- outcome [3]: inactive
- AC50 [4]: 83.3 µM (active)
- outcome [5]: inactive
- AC50 (CYP3A5 (gene 1577)): 90.6 µM (active)
- AC50 [7]: 33.2 µM (active)
- AC50 [8]: 23.1 µM (active)
- AC50 [9]: 76.6 µM (active)
- outcome [10]: inactive
- AC50 [11]: 82.8 µM (active)
- outcome [12]: inactive
- outcome [13]: inactive
- AC50 [14]: 50 µM (active)
- outcome [15]: inactive
